The list is not random: actives were taken first. Their share in the collection is about 28%.
CYP2C19 activ – human CYP2C19 activators, primary screen, biochemical, luminescence. 96,000 tested, under 10 active. recombinant CYP2C19, luciferin-H EGE luminescence; stronger effect = higher value; 0 = fully inhibited enzyme, 1 = untreated enzyme. activation factor at 5 µM. Cytochrome P450 2C19 (Homo sapiens), P33261. AID 1025, 2008;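 active = activation factor of at least 2 at 5 µM in the primary screen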
Target sequence (P33261 whole entry, looked up): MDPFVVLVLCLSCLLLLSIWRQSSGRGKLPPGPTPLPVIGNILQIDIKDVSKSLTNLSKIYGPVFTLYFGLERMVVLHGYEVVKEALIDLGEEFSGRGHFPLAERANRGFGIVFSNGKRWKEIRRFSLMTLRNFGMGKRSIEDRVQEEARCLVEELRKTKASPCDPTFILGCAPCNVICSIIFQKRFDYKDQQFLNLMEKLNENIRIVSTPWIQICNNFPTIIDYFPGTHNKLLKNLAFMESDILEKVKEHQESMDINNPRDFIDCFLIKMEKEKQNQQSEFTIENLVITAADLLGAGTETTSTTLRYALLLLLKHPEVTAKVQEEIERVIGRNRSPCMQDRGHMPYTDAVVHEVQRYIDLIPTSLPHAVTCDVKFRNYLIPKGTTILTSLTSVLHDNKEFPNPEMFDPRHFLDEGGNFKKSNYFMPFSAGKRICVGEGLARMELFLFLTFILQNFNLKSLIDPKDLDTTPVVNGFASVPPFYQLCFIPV
CYP2C9 activ – human CYP2C9 activators, primary screen, biochemical, luminescence | actives 1.4% (n = 96,000) | recombinant CYP2C9, luciferin-H conversion; stronger effect = higher value; factor 1 = untreated enzyme, 0 = blocked | AID 1024, 2008 | Cytochrome P450 2C9 (Homo sapiens), P11712 | activation factor at 5 µM;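 active = activation factor of 2 or more for CYP2C9 at a 5 µM dose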
CYP2C9 inhib – blockers of cytochrome P450 2C9 activity – biochemical, luminescence, ADME assay, primary screen. actives 20% (n = 96,000). P11712. AID 777, 2007. CYP2C9 Supersomes, luciferin-H conversion. inhibition, % at 5 µM;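 active = blocking of liver enzyme CYP2C9 beyond about 50% at 5 µM, limit read from the data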
CD11b adhes enh – enhancers of CD11b/CD18 adhesion to fibrinogen, primary screen, K562 cells, luminescence. ATPlite luminescence. actives 0.07% (n = 93,000). activation, % at 10 µM. AID 1499, 2009. Integrin beta-2 (Homo sapiens) + Integrin alpha-M (Homo sapiens), P05107+P11215;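 active = 10 µM primary screen giving 50% or more activity, confirmed by 40% or more on retest at that dose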
CYP2C19 inh – blockers of cytochrome P450 2C19 activity – biochemical, luminescence, ADME assay, primary screen; inhibition, % at 5 µM; actives 21% (n = 96,000); AID 778, 2007; CYP2C19 Supersomes, luciferin-H EGE luminescence, 30 min; P33261;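 active = CYP2C19 inhibition above a set limit at 5 µM in the primary screen, cut at about 50% in these data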
CD11b adhes inh – inhibitors of CD11b/CD18 adhesion to fibrinogen, primary screen, K562 cells, luminescence | Integrin beta-2 (Homo sapiens) + Integrin alpha-M (Homo sapiens), P05107+P11215 | actives 0.54% (n = 93,000) | inhibition, % at 10 µM | ATPlite luminescence; Mn2+ added to activate the integrin | AID 1497, 2009;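 active = primary inhibition of 50% or more at 10 µM, then 40% or more on retest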
Numbers stand for hits; i = inactive; nt = no result given.

SMILES	CYP2C19 activ	CYP2C9 activ	CYP2C9 inhib	CD11b adhes enh	CYP2C19 inh	CD11b adhes inh
CCCNC(=O)N1CCC(C(=O)c2ccc(Cl)cc2)CC1	i	i	i	nt	i	nt
O=C(c1ccco1)N1CCN(c2nc3ccsc3c(=O)s2)CC1	i	i	64.4	i	i	i
O=C(NCCSc1c[nH]c2ccccc12)c1ccco1	i	i	61.7	i	i	i
CCc1ccccc1NC(=O)COc1ccc2c(=O)c(Oc3cc(C)ccc3C)coc2c1	nt	nt	nt	i	nt	i
CN(C)CCOc1nc(-c2ccccc2)nc2c1oc1ccccc12	i	i	i	i	i	i
CCCC1S/C(=N/N=C/c2ccc(OC)cc2)N(Cc2ccccc2)C1=O (stereo unspecified)	i	i	i	i	i	i
CC1(C)CC(=O)c2cn3nc(C(F)(F)F)nc3nc2C1	i	i	i	i	56	i
CC(/C=C/c1ccccc1)NC(N)=O (stereo unspecified)	i	i	61	i	i	i
CCOC(=O)C1=C(SCC(=O)Nc2ccccc2)NC(=O)C(C#N)C12CCCCC2 (stereo unspecified)	i	i	85	i	93	i
Cc1c(Cl)cccc1NC(=O)c1ccc(-n2ccnc2)nc1	i	i	98.5	i	99.1	i
CCOC(=O)c1sc(-c2ccc(OC)cc2)cc1N	i	i	68	i	65	i
Cn1cccc1Cc1nnc(SCC(=O)NCc2ccco2)n1-c1ccc(F)cc1	i	i	i	i	75	i
COc1cc(OC)cc(C(=O)NC(=S)NCc2ccco2)c1	i	i	i	i	i	i
CCN1CCN(c2ncnc3c2cnn3-c2ccccc2)CC1	i	i	i	i	i	i
O=C(Nc1cccc(OC(F)(F)F)c1)c1ccc(Br)o1	i	i	i	i	88.6	i
CCOC(=O)C1C(=O)C=C(c2ccc(C)cc2)CC1c1cccc([N+](=O)[O-])c1 (stereo unspecified)	nt	nt	nt	i	nt	i
Cc1c(C(=O)Nc2nc3ccccc3[nH]2)cccc1[N+](=O)[O-]	nt	nt	nt	i	nt	i
CC1CCN(C(=O)CSc2nc3c(cnn3-c3ccc(Cl)cc3)c(=O)[nH]2)CC1	i	i	54.6	i	i	i
COc1ccc(-c2nc3cnccn3c2Nc2ccc(C)cc2)cc1	i	i	79.6	i	75.4	i
COc1ccc2c(c1)CCc1c(C(=O)NCCc3ccc(OC)c(OC)c3)noc1-2	i	i	54.0	i	i	i
CCCc1ccc(OCc2nc(-c3ccc(NC(=O)c4ccco4)cc3)no2)cc1	i	i	i	i	i	i
Fc1ccc(CNc2ccc(CNc3ncn[nH]3)cc2)cc1	i	i	i	i	64	i
Cc1cc(C)n(-c2ccc(C(=O)OCC(=O)c3ccc(Br)s3)cc2)n1	i	i	90	i	77	i
COC(=O)c1ccc(CSc2ccc3nnc(-c4cccnc4)n3n2)o1	i	i	i	i	i	i
O=C(CSCCSCC(=O)c1ccco1)c1ccco1	i	i	i	i	i	i
SMILES	CYP2C19 activ	CYP2C9 activ	CYP2C9 inhib	CD11b adhes enh	CYP2C19 inh	CD11b adhes inh
CNC(=O)c1sccc1S(=O)(=O)Cc1c(Cl)cccc1Cl	i	i	54	i	87	i
COc1ccc(NC(=O)COC(=O)c2c3c(nc4ccccc24)CCCC3)cc1Cl	i	i	i	i	i	i
Cc1ccc(C)c(CS(=O)(=O)c2cn(CC(=O)N3CCCCC3)c3ccccc23)c1	nt	nt	nt	i	nt	i
CCN(CC)S(=O)(=O)c1cccc(NC(=O)c2cc3ccccc3o2)c1	i	i	i	i	i	i
Cc1nc2c(c(=O)n1CCC1=CCCCC1)c1nc3ccccc3nc1n2/N=C/c1ccccc1	i	i	i	i	i	i
COc1ccc(OCc2nn3c(-c4ccco4)nnc3s2)cc1	i	i	59.3	i	57.0	i
O=C(C1CCCCC1)N1CCN=C1SCc1cccnc1	i	i	i	i	95	i
O=C(NC(=S)Nc1ccccc1)c1csnn1	i	i	i	i	i	i
CCn1c(COc2ccc(C(C)C)cc2)nnc1SCC(=O)Nc1nccs1	i	i	i	i	i	i
CCOC(=O)CSc1nnc(CNC(=O)c2ccc(OC)cc2OC)n1-c1ccc(OC)cc1	i	i	i	i	i	i
COc1cccc2cc(NC(=O)C3CCCCC3)c(=O)oc12	i	2.4	i	i	i	i
CCNC(=O)CSc1nnc(-c2cc(-c3ccc(Cl)cc3)nc3ccccc23)o1	nt	nt	nt	i	nt	i
COc1ccc(-c2nc3n(n2)C(c2ccccc2Cl)C(C(N)=O)=C(C)N3)cc1 (stereo unspecified)	i	i	i	i	52.6	i
COc1ccc(C(=O)CSc2nnc(CNc3ccc(C)cc3C)o2)cc1	i	i	i	i	i	i
CCOc1ccc(N(CC(=O)NC2CCCC2)C(=O)CCCC(=O)Nc2ccccn2)cc1	i	i	i	i	i	i
Fc1ccc(-n2c(Cc3ccccc3)nnc2SCc2nc(-c3cccs3)no2)cc1	i	i	74	nt	i	nt
O=C(COc1ccccc1)NCC(=O)Nc1ccc(S(=O)(=O)NCc2ccco2)cc1	i	i	57	i	i	i
CCCn1c(SCC(=O)Nc2ccc(OC)cc2)nnc1-c1ccncc1	i	i	i	i	i	i
CC(Sc1nnc(-c2ccccc2)c(-c2ccccc2)n1)C(=O)N1CCc2ccccc21 (stereo unspecified)	nt	nt	nt	i	nt	i
Cc1ccc(CS(=O)(=O)Cc2ccc(C(=O)NCc3cccnc3)o2)cc1	i	i	i	nt	75.7	nt
Cc1nc2cc(-c3cccc(F)c3)nn2c(C)c1CCC(=O)NC(C)CCc1ccco1 (stereo unspecified)	i	i	91	i	91	i
O=C1c2[nH]nc(-c3ccccc3O)c2C(c2cccc(Cl)c2)N1CC1CCCO1 (stereo unspecified)	i	i	88	nt	70	nt
COCCNc1nc2ccccc2nc1NS(=O)(=O)c1ccc(C)cc1C	i	i	98	i	i	i
CCc1cc(/C(Cc2cscn2)=N\O)c(O)cc1O	i	i	i	i	i	i
CCN(C(=O)c1ccc2c(OC)n(CC)nc2c1)c1ccc(OC)cc1	i	i	i	nt	i	nt
O=C(CN1CCN(c2ccccn2)CC1)NCCc1ccccc1	i	i	i	i	i	i
CCC(C)NC(=O)c1cc(OC)c(OC)c(OC)c1 (stereo unspecified)	i	i	i	i	i	i

High-throughput results as filed in PubChem BioAssay.
